Source: PubChem BioAssay
Values joined by “and” are separate entries in the source; they are usually repeats but may differ in a detail not shown here. Identical values can stand only once. A number with no mark means an inactive call. Active and inactive are the calls of the source.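 Rule for the calls: active = inhibition at or above 50% relative to wild type and mutant plate controls; inactive = inhibition below 50%.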

Experiment: loss of swimming-algae plug formation – whole organism, Chlamydomonas reinhardtii, WT vs cilia-less mutant, absorbance, 96-well, primary screen (AID 463189);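 note: 0% = wild type cc124 cells in DMSO and 100% = ciliumless bld1 mutant cells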
Conditions: Chlamydomonas reinhardtii gravitaxis, OD600 absorbance, 2 days; at 10 µM; stronger effect = higher value

Q: Which inhibition does the source give for CNc1ccc2oc(C[C@H]3O[C@@]4(CC[C@H]3C)O[C@H]([C@H](C)C(=O)c3ccc[nH]3)[C@H](C)C[C@H]4C)nc2c1C(=O)O here?
A: 84.5% (active)

Q: For COC(=O)c1cc2c(cn1)[nH]c1ccccc12, which inhibition is on record?
A: 2.96%

Q: Which inhibition does the source give for Oc1ccc2c3c1O[C@H]1c4oc5ccccc5c4C[C@@]4(O)C(C2)N(CC2CC2)CCC314 (stereo partly specified) here?
A: 3.38%

Q: For N#CC(C#N)=Cc1ccc([N+](=O)[O-])c(O)c1, which inhibition is on record?
A: 2.16%

Q: With NCCCP(=O)(O)O as the compound, how does the inhibition read?
A: 13.9%

Q: For CC(=O)[C@H]1CCC2C3CC[C@H]4C[C@H](O)CC[C@]4(C)C3CC[C@@]21C (stereo partly specified), which inhibition is on record?
A: 0.863%

Q: With Oc1ccc2c3c1O[C@H]1[C@@H](O)CC[C@@]4(O)C(C2)N(CC2CCC2)CCC314 (stereo partly specified) as the compound, how does the inhibition read?
A: 3.28%

Q: With CC12CCC3C(CCC4=C(O)C(=O)CCC43C)C1CCC2=O (stereo unspecified) as the compound, how does the inhibition read?
A: 12.9%

Q: Which inhibition does the source give for Cc1ncc(CNC(=O)N(CCCl)N=O)c(N)n1 here?
A: 3.94%

Q: For OC1CCCCC1N1CCC(c2ccccc2)CC1 (stereo unspecified), which inhibition is on record?
A: 3.25%

Q: Which inhibition does the source give for CN[C@@H]1C[C@@H](c2ccc(Cl)c(Cl)c2)c2ccccc21 here?
A: 129% (active)

Q: With CCCCc1ccc(C(=O)O)nc1 as the compound, how does the inhibition read?
A: -11.3%

Q: For NC1CC1c1ccccc1 (stereo unspecified), which inhibition is on record?
A: 9.58%

Q: For NC1CCc2cc(O)c(O)cc2C1 (stereo unspecified), which inhibition is on record?
A: -5.92%

Q: Which inhibition does the source give for C[N+]1(C)C2CC(OC(=O)[C@H](CO)c3ccccc3)CC1C1OC12 (stereo partly specified) here?
A: -8.63% and 9.74%

Q: For C[C@H](Cc1ccc2c(c1)OC(C(=O)O)(C(=O)O)O2)NC[C@H](O)c1cccc(Cl)c1, which inhibition is on record?
A: 1.22%
